# Data as given in PubChem BioAssay.
# Values joined by “and” are separate entries in the source; they are usually repeats but may differ in a detail not shown here. Equal entries are not always repeated. Records with an inconclusive call do not appear. For some assays here: Results with a measured potency or affinity are listed apart. Active and inactive are the calls of the source. Unless noted, the rule behind the calls is not given here.
# Columns and labels:
# [1] = polyglutamine-triggered caspase-3 activation inhibitors, cell-based (AID 1583); details: polyglutamine-induced caspase-3 activation, cell assay; stronger effect = higher value;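 tested at 10 µM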
# [2] = biological target: Huntingtin (Homo sapiens) (UniProt P42858); assay: inhibitors of mutant Htt aggregation in vitro, dose response, QA1 (AID 1584); details: in vitro mutant huntingtin aggregation assay; confirmation test; at 10 µM; stronger effect = lower value
# [3] = suppressors of polyQ aggregation in yeast, 75Q-TubU reporter (AID 1593); details: Yeast 75Q polyglutamine aggregation reporter
# [4] = rescue of polyQ-huntingtin neuronal dysfunction in worms, whole organism, C. elegans mechanosensory neurons, N-terminal huntingtin (AID 1599); details: touch response, stronger effect = higher value
# [5] = inhibitors of mitochondrial cytochrome c release, biochemical, purified mitochondria (AID 1603); details: stronger effect = lower value;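 note: mouse liver mitochondria challenged with calcium chloride; signal normalized to the plate average as 100%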
# [6] = inhibitors of polyQ protein aggregation (AID 1604); details: polyglutamine-induced protein aggregation inhibition assay; stronger effect = higher value; tested at 2.5 µM
# [7] = enhancers of glutamate uptake in motor neurons, MN-1 cell line (AID 1612); details: MN-1 motor neuron cells, stronger effect = higher value;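 note: tested at 1 µM final; 0% = mean of DMSO vehicle wells on each plate; positive means more glutamate uptake than control and negative means less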
# [8] = suppressors of polyglutamine aggregation in yeast, 75Q-TubH (AID 1616); details: S. cerevisiae 75Q-TubH polyglutamine aggregation suppression; stronger effect = higher value
# [9] = biological target: 6-phosphogluconate dehydrogenase, decarboxylating (Homo sapiens) (UniProt P52209); assay: 6PGD enzyme inhibitors, primary screen, biochemical, human, recombinant enzyme, NADPH absorbance (AID 1159550;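 active = at least 20% inhibition of 6-phosphogluconate dehydrogenase activity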); details: recombinant 6PGD, NADPH absorbance 341 nm; at 10 µM; stronger effect = higher value
# [10] = differential killing of epithelial or mesenchymal cells, primary screen, imaging, PC-3E GFP, TEM4-18 mCherry, co-culture (AID 1345086;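 active = compounds killing one labelled cell type while sparing the other, by normalised counts and ratio limits, not self-fluorescent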;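 for all read-outs here: cells exposed to compound for 72 h before imaging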;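 for red/green cell ratio (normalised): normalised mesenchymal count divided by normalised epithelial count so high means epithelial killing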); details: imaging cell counts, at 1 µM; for red/green cell ratio (normalised): actives lie on both sides
# [11] = test system: Aerobactin synthetase IucA (Klebsiella pneumoniae hvKP1); assay: Biochemical IucA enzyme inhibition primary screen of the Spectrum library (AID 1346200); details: malachite green pyrophosphate, A620, at 8 µM, stronger effect = lower value;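 note: 100% = wells without compound and 0% = wells lacking enzyme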
# [12] = sensitizers of A549 cells to miR-34 induction, primary screen, imaging, A549 dox-inducible miR-34, nuclei and caspase counts (AID 1347080;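 active = compounds whose cell count with miR-34 switched on is under 0.7 times the count with it off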); details: A549 miR-34 inducible, Hoechst nuclei count, 48 h
# [13] = inhibitors of Cryptococcus chitosan production, flow cytometry, Cibacron Brilliant Red staining (AID 1347148); details: Cryptococcus neoformans chitosan, stronger effect = lower value; at 10 µM unless noted;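 note: compound exposure lasted three days at 37 degrees C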
# [14] = biological target: Mitogen-activated protein kinase 7 (Homo sapiens) (UniProt Q13164); assay: ERK5 transactivation activators in reporter cells, primary screen, cell-based, HTS (AID 1508626;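 active = luciferase signal above three times the same-plate solvent-only control wells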;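 note: luciferase driven by Gal4-ERK5 fusion binding five Gal4 sites before minimal TATA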); details: HeLa Gal4-ERK5 transactivation, 18 h, at 5 µM, stronger effect = higher value
# [15] = reducers of polyQ inclusions in PC12 cells, cell-based, NGF-treated PC12, GFPQ80 (AID 1614); details: PC12 NGF-treated GFP-polyQ80 inclusion reduction;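 note: lower means fewer inclusions and 0 means no inclusions at all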
# [16] = liver-stage malaria parasite growth inhibition, primary screen, cell-based, HepG2, luciferase luminescence, HepG2 viability (AID 624349; in the data active = parasite load remaining mostly below about 12%, no sharp cut-off; inactive = mostly above about 10%;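 note: 100% = mean of DMSO negative control wells on the same plate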); details: P. berghei liver stage in HepG2, luciferase luminescence, concentration not given here; parasite load remaining: stronger effect = lower value; viability: measured here: HepG2 viability without parasites
# [17] = survival rescue of mitochondrial mutant cells in low glucose, primary screen, MELAS cybrids, Rieske KO mouse fibroblasts, CellTiter-Glo (AID 1508586;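 active = mean z-score across replicates of 1.96 or higher in either the MELAS or the Rieske mutant cell line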;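 note: z relative to plate mean and SD of compound and empty wells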)
# [18] = biological target: NAD(+) hydrolase SARM1 (Homo sapiens) (UniProt Q6SZW1); assay: SARM1 TIR NADase inhibitors, cell lysate, NAD-Glo luminescence (AID 1508614;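 active = compound whose remaining NAD level is above about 45 nM, limit read from the data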;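 note: higher remaining NAD means stronger inhibition of SARM1 NADase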); details: SAM-TIR HEK293T lysate NADase, at 1 µM, stronger effect = higher value
# [19] = circadian clock period modulators, cell-based, LOPAC library, luminescence reporter (AID 2774); details: circadian reporter cells, at 7 µM, actives lie on both sides;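 note: values are relative to mean of DMSO wells on each plate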
# [20] = hESC survival regulators, cell-based (AID 493140); details: human embryonic stem cell survival screen; stronger effect = higher value;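 note: cells exposed to compounds for four days before counting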
# [21] = test system: Hepatitis C virus NS3 helicase; assay: HCV NS3 helicase inhibitors, primary screen, biochemical, fluorescence polarization, LOPAC1280 library (AID 687035; in the data active = inhibition above about 37%); details: Purified HCV NS3 helicase, Cy5-dT15 ssDNA binding fluorescence polarization; stronger effect = higher value; concentration not given here
# [22] = Cy5 fluorescence quenching or enhancement artefacts, artefact control for HCV NS3 helicase inhibitor project, biochemical, LOPAC1280 (AID 687037); details: Cy5-DNA-NS3h complex fluorescence interference counterscreen
# [23] = phospholipid biosynthesis inhibitors in animal cells, primary screen, cell-based, LOPAC library, screen 4 (AID 1347384); details: phospholipid biosynthesis inhibition screen, at 10 µM
# [24] = viability rescue of complex I mutant cybrids, primary screen, cell-based, galactose medium, ATP luminescence (AID 1645843;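 active = z-score of at least 1.8 in each of two replicates, scored against plate mean and spread of sample wells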;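 note: positive z means more ATP and so rescue of galactose-driven cybrid death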); details: complex I mutant cybrid cells, 72 h, stronger effect = higher value
# [25] = growth inhibition of DIPG glioma cells, dose response, cell-based, SU-DIPG-XVII, MIPE5.0, CellTiter-Glo, qHTS (AID 1347060; cut-off not given, nearly all actives have AC50 up to about 26 µM;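 note: cells exposed to compound for 48 hours before viability readout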); details: SU-DIPG-XVII viability, CellTiter-Glo ATP luminescence
# [26] = growth inhibition of DIPG glioma cells, dose response, cell-based, SU-DIPG-XIII, MIPE5.0, CellTiter-Glo, qHTS (AID 1347064; cut-off not given, nearly all actives have AC50 up to about 23 µM;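 note: cells exposed to compound for 48 hours before the viability read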); details: SU-DIPG-XIII viability, CellTiter-Glo ATP luminescence
# [27] = viability loss in pontine glioma line – cell-based, SU-DIPG-XXV, MIPE5.0, CellTiter-Glo, qHTS, dose response (AID 1347065; cut-off not given, nearly all actives have AC50 up to about 26 µM;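 note: cells exposed to compound for 48 hours before ATP readout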); details: CellTiter-Glo ATP luminescence
# [28] = SU-DIPG-XXV glioma cell viability, MIPE5.0 library, qHTS (AID 1347068; cut-off not given, nearly all actives have IC50 up to about 30 µM;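 note: cells exposed to compound for 48 hours before viability readout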)
# [29] = measured here: epithelial PC-3E GFP cell survival
# [30] = measured here: mesenchymal TEM4-18 mCherry cell survival
# [31] = measured here: relative caspase fold change +Dox/-Dox
# [32] = measured here: total cells with miR-34 induction, stronger effect = lower value
# [33] = measured here: total cells without miR-34 induction
# Chain of 6-phosphogluconate dehydrogenase, decarboxylating (Homo sapiens) (P52209 whole entry, looked up): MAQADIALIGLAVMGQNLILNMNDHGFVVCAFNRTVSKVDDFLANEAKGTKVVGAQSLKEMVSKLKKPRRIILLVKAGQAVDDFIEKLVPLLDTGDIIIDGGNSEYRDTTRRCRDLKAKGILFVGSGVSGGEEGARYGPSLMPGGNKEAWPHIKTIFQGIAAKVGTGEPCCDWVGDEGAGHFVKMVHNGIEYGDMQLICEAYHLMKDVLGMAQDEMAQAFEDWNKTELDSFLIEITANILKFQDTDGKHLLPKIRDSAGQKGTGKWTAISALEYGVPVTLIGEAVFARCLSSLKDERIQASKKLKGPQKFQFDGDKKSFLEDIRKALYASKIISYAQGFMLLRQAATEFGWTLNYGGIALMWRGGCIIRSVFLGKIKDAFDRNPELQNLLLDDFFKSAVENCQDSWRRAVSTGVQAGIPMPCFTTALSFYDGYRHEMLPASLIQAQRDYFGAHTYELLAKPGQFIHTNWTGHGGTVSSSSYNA
# Chain of Mitogen-activated protein kinase 7 (Homo sapiens) (Q13164 whole entry, looked up, the tested form may be a part): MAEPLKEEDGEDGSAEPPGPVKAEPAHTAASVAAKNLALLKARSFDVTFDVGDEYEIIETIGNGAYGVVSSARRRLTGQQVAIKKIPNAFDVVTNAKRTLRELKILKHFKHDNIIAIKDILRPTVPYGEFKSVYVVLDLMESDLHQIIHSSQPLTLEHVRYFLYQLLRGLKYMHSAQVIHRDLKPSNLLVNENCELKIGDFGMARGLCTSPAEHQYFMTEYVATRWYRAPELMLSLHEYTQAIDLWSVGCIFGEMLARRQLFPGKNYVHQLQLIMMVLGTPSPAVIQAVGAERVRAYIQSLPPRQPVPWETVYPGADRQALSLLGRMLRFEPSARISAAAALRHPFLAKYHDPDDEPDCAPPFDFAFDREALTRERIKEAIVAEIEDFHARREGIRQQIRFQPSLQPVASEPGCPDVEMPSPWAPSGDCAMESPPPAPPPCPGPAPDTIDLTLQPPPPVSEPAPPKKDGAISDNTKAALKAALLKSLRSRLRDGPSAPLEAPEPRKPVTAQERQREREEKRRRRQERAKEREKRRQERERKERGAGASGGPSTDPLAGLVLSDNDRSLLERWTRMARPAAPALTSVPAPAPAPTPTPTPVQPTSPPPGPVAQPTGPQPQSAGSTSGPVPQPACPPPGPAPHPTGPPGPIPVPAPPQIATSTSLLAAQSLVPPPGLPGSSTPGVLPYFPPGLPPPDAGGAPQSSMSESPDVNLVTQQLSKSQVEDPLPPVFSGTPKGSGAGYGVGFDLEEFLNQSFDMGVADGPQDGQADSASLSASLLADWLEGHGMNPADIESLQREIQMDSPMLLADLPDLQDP
# Chain of Huntingtin (Homo sapiens) (P42858 whole entry, looked up): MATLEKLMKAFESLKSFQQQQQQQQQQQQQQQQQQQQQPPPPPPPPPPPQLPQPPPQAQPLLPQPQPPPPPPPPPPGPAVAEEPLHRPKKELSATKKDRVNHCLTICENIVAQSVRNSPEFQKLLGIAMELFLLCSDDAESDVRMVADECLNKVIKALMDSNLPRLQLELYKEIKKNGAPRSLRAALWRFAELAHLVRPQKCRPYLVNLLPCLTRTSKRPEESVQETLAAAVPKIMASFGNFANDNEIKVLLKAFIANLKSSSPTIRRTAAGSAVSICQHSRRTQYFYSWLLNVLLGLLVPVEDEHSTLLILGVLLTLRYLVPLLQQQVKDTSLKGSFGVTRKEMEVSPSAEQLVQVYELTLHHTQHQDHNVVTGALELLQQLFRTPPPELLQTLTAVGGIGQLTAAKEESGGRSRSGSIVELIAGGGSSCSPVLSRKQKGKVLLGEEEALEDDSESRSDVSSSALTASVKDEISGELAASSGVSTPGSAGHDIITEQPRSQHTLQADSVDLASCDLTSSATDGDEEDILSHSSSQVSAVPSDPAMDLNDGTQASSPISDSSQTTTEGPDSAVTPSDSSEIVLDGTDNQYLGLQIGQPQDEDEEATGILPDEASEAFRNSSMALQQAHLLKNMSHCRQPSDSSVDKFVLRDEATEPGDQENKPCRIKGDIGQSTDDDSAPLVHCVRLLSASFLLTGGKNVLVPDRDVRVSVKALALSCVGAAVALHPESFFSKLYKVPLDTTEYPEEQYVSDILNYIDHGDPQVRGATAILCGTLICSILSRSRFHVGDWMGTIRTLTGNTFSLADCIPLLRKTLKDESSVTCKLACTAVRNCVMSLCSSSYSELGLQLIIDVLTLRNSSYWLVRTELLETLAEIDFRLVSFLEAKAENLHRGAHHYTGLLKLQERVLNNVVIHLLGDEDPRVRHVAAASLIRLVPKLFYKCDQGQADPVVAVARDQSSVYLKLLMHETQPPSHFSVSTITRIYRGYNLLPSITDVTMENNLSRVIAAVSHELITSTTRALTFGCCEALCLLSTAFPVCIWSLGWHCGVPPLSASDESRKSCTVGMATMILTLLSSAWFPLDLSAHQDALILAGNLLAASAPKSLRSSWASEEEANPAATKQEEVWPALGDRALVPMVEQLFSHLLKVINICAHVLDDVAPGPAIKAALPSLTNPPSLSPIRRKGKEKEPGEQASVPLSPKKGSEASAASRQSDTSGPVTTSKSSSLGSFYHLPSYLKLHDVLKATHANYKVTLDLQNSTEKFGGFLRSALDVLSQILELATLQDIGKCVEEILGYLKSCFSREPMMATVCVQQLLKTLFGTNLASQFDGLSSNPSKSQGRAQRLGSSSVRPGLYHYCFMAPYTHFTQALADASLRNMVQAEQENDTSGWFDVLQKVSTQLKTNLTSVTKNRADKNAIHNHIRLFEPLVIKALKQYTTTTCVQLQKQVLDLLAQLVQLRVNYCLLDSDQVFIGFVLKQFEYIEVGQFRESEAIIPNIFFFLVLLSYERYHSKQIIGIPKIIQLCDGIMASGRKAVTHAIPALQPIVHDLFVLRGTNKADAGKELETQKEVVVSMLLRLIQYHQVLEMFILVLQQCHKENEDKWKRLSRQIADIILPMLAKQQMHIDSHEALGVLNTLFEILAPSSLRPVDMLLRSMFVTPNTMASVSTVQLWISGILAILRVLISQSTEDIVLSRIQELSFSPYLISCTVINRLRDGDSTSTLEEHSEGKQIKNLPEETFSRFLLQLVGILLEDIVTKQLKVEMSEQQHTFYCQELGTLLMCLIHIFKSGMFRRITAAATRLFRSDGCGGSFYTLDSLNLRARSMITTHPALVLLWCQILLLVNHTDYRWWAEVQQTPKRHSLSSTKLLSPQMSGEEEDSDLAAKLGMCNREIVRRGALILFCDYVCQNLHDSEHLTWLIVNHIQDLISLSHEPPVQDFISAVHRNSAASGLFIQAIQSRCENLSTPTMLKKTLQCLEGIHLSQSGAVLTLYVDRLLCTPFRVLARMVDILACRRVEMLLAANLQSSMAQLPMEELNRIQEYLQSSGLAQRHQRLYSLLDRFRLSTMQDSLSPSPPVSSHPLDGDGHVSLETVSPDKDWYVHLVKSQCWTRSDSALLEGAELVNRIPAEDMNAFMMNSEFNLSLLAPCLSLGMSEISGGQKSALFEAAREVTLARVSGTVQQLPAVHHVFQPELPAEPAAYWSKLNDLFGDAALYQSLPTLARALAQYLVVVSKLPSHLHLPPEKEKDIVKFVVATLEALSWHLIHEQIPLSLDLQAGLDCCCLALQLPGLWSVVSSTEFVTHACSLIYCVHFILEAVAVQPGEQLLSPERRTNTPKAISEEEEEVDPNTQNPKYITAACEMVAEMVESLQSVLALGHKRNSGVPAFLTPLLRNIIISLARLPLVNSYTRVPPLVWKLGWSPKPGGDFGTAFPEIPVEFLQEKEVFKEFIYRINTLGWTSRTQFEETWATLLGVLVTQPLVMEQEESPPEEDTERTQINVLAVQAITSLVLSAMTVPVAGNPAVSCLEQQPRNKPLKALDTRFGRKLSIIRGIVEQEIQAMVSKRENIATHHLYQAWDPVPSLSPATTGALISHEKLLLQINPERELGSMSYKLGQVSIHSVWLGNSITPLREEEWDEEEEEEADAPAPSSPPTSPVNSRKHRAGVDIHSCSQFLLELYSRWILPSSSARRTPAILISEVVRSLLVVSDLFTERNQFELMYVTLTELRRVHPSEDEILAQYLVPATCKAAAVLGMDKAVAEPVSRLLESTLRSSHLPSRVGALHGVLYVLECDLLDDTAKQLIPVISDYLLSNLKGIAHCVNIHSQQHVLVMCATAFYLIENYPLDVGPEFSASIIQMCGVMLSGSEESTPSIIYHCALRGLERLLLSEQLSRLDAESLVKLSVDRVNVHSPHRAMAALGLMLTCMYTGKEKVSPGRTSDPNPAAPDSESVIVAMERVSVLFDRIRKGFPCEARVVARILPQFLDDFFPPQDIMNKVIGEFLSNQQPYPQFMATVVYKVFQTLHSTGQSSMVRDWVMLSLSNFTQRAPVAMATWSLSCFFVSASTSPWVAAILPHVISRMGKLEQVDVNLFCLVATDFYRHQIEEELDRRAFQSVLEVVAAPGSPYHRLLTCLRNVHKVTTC
structure (smiles),measurement,setting,value
O=C1C=CC(=O)c2c(O)cccc21,inhibition,[1],-40.3%
same,aggregation ratio,[2],0.312
same,score,[3],0.54
same,rescue above control,[4],2.83
same,cytochrome c release ratio,[5],0.82
same,inhibition of aggregation,[6],100%
same,glutamate uptake change,[7],42.9%
same,aggregation suppression score,[8],0.876
same,inhibition,[9],-2.17% (inactive)
same,red/green cell ratio (normalised),[10],0.98 (inactive)
same,normalised cell number,[10]; [29],1.05
same,normalised cell number,[10]; [30],1.03
same,activity remaining,[11],127% (inactive)
same,fold change,[12]; stronger effect = lower value,0.989 (inactive)
same,fold change,[12]; [31],0.796
same,cell count,[12]; [32],2420
same,cell count,[12]; [33],2440
same,fold fluorescence,[13],2.01 [at 287.1 µM] (active)
same,luciferase signal,[14],52 AU (inactive)
C[C@H](N)[C@H](O)c1ccc(O)c(O)c1,inhibition,[1],6.31%
same,score,[3],1.43
same,rescue above control,[4],4.59
same,cytochrome c release ratio,[5],0.9
same,inhibition of aggregation,[6],7.58%
same,glutamate uptake change,[7],12.7%
same,inclusion score,[15],2
same,aggregation suppression score,[8],1.14
same,parasite load remaining,[16],61.3% (inactive) and 64.5% (inactive) and 57.8% (inactive)
same,viability,[16],93.6% and 73.6% and 105%
same,inhibition,[9],-1.74% (inactive)
same,red/green cell ratio (normalised),[10],1.17 (inactive)
same,normalised cell number,[10]; [29],1.01
same,normalised cell number,[10]; [30],1.18
same,activity remaining,[11],102% (inactive)
same,fold change,[12]; stronger effect = lower value,0.912 (inactive) and 0.869 (inactive)
same,fold change,[12]; [31],1.02 and 0.57
same,cell count,[12]; [32],9300 and 11200
same,cell count,[12]; [33],10200 and 12900
same,z-score,"[17]; MELAS cybrid survival, CellTiter-Glo 48 h, stronger effect = higher value",-0.729 (inactive)
same,z-score,"[17]; Rieske KO mouse fibroblast survival, CellTiter-Glo 72 h",-1.14
same,remaining NAD,[18],10 nM (inactive)
same,luciferase signal,[14],16 AU (inactive)
OC1CCCCC1N1CCC(c2ccccc2)CC1 (configuration not stated),inhibition,[1],-2.9%
same,score,[3],1.36
same,rescue above control,[4],12.8
same,cytochrome c release ratio,[5],1.15
same,inhibition of aggregation,[6],57.4%
same,glutamate uptake change,[7],-9.45%
same,inclusion score,[15],2
same,aggregation suppression score,[8],1.46
same,period change,[19],0.065 h (inactive)
same,survival,[20],2.42 (inactive)
same,parasite load remaining,[16],122% (inactive) and 70.2% (inactive)
same,viability,[16],88.2% and 106%
same,inhibition,[21],-4% (inactive)
same,fluorescence ratio (interference),[22],1 (inactive)
same,inhibition,[9],1.03% (inactive)
same,red/green cell ratio (normalised),[10],0.98 (inactive)
same,normalised cell number,[10]; [29],1.07
same,normalised cell number,[10]; [30],1.05
same,activity remaining,[11],87.4% (inactive)
same,fold change,[12]; stronger effect = lower value,0.987 (inactive) and 1.03 (inactive) and 0.84 (inactive)
same,fold change,[12]; [31],1.87 and 1.57 and 4
same,cell count,[12]; [32],10100 and 9780 and 10400
same,cell count,[12]; [33],10200 and 9480 and 12300
same,outcome,[23],inactive
same,luciferase signal,[14],60 AU (inactive)
same,z-score,[24],0.03 (inactive) and 0.65 (inactive)
COc1cc([C@@H]2c3cc4c(cc3[C@@H](O)C3COC(=O)C32)OCO4)cc(OC)c1O (some centres not stated),inhibition,[9],4.81% (inactive)
same,red/green cell ratio (normalised),[10],1.06 (inactive)
same,normalised cell number,[10]; [29],0.29
same,normalised cell number,[10]; [30],0.31
same,activity remaining,[11],118% (inactive)
same,AC50,[25],263 nM (active)
same,AC50,[26],525 nM (active)
same,AC50,[27],417 nM (active)
same,IC50,[28],332 nM (active)
